Experimental data: the supplement of paper PMC12819154, “High-throughput peptide-centric local stability assay extends protein–ligand identification to membrane proteins, tissues and bacteria” (Nature Structural & Molecular Biology, 2025)

Compound: CN[C@@H]1C[C@H]2O[C@@](C)([C@@H]1OC)n1c3ccccc3c3c4c(c5c6ccccc6n2c5c31)C(=O)NC4 [staurosporine]
Experiment: log2 fold change of tryptic peptide abundance, ligand vs vehicle (limited proteolysis) (log2 ratio); higher = more trypsin-susceptible (destabilized)
Conditions: ligand concentration: 20 uM; sample: mouse liver crude lysate; replicate design: treated separately

Sequence of UniProt P14246 (P14246 whole entry): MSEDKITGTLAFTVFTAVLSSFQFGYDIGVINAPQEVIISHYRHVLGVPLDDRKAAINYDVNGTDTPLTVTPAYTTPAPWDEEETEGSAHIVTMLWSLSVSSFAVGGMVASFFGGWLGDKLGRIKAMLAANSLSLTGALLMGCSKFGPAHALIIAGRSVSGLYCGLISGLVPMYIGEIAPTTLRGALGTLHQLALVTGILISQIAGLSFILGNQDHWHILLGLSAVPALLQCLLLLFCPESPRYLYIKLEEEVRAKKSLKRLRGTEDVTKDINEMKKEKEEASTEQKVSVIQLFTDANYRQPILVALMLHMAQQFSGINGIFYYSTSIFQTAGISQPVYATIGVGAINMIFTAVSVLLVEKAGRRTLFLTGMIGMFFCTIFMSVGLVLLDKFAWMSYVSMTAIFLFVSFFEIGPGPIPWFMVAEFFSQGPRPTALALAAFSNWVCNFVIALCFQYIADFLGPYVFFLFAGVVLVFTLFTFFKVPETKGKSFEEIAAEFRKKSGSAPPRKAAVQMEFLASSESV
Sequence of UniProt Q8BK48 (Q8BK48 whole entry): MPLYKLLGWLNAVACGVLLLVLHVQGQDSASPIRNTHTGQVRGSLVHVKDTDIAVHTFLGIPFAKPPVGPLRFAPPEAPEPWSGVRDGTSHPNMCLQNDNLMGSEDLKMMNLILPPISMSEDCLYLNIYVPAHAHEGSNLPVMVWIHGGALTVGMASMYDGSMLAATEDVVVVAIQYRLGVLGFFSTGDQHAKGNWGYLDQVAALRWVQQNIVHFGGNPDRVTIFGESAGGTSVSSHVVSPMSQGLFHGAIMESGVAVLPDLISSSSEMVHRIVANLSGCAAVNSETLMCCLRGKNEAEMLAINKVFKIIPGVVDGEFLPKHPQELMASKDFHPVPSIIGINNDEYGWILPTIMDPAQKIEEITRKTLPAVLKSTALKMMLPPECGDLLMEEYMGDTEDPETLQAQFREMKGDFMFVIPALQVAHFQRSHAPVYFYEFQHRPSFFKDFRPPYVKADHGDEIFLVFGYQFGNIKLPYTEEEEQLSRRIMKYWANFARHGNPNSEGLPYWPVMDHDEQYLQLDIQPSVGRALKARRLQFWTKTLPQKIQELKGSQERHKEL
Sequence of UniProt Q9DB30 (Q9DB30 whole entry): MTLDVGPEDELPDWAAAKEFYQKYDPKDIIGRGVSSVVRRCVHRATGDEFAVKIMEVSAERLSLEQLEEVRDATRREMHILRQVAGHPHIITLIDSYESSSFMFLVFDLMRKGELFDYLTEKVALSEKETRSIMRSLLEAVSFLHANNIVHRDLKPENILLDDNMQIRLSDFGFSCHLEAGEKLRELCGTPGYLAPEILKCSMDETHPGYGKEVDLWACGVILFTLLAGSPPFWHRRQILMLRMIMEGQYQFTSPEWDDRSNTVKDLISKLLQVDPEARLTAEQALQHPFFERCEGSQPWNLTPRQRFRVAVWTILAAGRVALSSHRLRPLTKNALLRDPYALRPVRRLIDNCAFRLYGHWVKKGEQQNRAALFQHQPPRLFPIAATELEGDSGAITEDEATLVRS
Sequence of UniProt P47757 (P47757 whole entry): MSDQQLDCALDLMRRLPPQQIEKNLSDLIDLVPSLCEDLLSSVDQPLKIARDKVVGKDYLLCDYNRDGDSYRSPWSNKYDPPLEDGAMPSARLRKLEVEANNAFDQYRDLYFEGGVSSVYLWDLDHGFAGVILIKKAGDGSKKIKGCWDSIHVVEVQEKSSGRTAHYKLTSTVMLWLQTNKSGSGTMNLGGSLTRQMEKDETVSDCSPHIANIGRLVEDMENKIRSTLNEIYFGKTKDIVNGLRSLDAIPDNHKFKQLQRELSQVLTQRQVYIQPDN
Sequence of UniProt O55047 (O55047 whole entry): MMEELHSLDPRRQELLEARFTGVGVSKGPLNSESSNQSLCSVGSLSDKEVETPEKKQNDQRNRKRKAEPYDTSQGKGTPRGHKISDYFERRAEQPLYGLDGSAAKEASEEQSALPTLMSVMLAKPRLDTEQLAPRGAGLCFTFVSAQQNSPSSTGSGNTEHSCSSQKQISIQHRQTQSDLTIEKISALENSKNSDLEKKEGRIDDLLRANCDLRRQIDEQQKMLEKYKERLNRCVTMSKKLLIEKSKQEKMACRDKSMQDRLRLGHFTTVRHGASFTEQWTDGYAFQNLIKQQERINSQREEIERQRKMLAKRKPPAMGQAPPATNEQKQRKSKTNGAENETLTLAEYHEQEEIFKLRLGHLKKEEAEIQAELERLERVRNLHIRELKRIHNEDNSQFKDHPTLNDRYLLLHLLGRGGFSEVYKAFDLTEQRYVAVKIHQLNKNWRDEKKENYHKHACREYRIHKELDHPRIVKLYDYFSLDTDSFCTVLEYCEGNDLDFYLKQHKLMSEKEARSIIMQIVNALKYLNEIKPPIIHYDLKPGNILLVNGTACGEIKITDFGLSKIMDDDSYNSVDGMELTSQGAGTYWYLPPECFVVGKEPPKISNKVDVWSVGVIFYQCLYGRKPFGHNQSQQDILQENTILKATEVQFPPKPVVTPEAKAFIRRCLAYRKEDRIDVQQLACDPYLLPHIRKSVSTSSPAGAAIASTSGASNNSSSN
Sequence of UniProt Q8N9S3 (Q8N9S3 whole entry): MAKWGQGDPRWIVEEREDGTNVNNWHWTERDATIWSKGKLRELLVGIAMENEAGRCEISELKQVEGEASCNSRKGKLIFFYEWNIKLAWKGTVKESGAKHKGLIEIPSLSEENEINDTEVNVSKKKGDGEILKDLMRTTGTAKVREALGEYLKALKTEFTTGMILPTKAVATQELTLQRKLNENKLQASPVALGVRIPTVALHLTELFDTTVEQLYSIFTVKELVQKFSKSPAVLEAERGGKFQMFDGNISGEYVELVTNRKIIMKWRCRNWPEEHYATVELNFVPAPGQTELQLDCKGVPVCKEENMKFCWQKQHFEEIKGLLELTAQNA
Sequence of UniProt Q61136 (Q61136 whole entry): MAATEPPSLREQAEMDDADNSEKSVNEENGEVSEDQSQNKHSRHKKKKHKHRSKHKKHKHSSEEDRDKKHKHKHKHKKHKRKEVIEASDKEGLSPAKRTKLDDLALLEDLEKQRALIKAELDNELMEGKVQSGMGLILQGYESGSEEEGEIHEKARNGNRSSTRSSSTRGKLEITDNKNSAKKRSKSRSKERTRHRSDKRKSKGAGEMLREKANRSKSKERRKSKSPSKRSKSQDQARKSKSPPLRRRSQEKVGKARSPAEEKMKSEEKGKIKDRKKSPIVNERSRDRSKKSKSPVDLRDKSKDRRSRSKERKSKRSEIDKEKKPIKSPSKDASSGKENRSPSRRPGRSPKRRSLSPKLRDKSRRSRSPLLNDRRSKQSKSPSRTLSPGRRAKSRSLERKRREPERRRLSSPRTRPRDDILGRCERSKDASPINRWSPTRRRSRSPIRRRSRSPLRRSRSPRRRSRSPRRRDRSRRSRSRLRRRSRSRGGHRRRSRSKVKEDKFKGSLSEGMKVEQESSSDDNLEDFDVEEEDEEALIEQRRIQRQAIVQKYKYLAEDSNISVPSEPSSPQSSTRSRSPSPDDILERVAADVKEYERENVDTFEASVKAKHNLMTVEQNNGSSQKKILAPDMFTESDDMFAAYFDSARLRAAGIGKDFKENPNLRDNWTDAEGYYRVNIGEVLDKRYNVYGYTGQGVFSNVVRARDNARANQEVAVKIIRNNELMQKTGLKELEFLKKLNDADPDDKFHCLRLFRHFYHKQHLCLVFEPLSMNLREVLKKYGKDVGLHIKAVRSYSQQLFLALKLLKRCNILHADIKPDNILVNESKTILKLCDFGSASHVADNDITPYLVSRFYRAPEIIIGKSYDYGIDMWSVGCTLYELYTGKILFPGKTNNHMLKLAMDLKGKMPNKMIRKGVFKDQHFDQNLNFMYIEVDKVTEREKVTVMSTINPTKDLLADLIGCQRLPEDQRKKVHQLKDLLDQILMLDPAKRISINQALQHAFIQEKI
Sequence of UniProt Q60737 (Q60737 whole entry): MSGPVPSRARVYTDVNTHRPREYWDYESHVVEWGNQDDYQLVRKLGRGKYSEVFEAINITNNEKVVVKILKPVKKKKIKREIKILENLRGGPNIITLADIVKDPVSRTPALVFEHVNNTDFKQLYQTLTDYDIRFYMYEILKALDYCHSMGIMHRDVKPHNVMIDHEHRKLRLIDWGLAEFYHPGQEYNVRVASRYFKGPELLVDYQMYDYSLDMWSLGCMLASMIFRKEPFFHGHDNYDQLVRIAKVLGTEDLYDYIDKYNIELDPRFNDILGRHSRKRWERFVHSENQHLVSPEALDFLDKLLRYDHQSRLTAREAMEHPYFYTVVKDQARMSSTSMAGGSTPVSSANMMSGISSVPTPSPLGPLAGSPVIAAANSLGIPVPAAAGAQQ
Sequence of UniProt P22315 (P22315 whole entry): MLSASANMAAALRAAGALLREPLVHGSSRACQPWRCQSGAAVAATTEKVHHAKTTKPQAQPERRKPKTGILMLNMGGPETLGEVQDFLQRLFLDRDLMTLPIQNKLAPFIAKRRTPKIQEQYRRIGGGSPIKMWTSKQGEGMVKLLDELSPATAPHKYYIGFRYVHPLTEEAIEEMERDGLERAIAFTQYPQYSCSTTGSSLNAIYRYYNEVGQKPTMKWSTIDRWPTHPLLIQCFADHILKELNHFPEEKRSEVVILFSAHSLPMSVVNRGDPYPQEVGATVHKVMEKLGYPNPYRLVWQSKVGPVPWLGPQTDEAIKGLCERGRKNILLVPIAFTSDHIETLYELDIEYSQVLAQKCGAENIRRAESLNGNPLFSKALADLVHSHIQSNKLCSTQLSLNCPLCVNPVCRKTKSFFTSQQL
Sequence of UniProt P48962 (P48962 whole entry): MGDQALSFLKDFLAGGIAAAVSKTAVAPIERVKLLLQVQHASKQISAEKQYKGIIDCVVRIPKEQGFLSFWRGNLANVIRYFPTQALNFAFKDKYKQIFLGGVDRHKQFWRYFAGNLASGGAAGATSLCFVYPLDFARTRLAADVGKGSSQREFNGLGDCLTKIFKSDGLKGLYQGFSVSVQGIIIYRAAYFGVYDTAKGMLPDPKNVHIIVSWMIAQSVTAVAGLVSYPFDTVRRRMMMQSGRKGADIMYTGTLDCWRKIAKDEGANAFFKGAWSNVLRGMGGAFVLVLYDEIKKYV

Target	log2 fold change
UniProt Q9EP53 (peptide sequence: SHLLQQNQR, peptide start residue: 890)	-0.636
UniProt Q9DC28 (peptide sequence: FDDKPDYSYLR, peptide start residue: 260)	-0.751
UniProt O35857 (peptide sequence: NSKGEVYDGDPDKVQR, peptide start residue: 403)	-0.52
UniProt O55047 (peptide sequence: YLLLHLLGR, peptide start residue: 408)	-1.75
UniProt P47757 (peptide sequence: QMEKDETVSDCSPHIANIGR, peptide start residue: 196)	-1.11
UniProt Q9WUN2 (peptide sequence: VFNNISFLRPVDVQMR, peptide start residue: 39)	-2.34
UniProt Q8BK48 (peptide sequence: DFRPPYVK, peptide start residue: 447)	-1.1
UniProt Q8N9S3 (peptide sequence: SPAVLEAER, peptide start residue: 231)	0.295
UniProt Q05020 (peptide sequence: TYPISMDEK, peptide start residue: 59)	0.537
UniProt Q99JT2 (peptide sequence: LADFGVAGQLTDTQIKR, peptide start residue: 156)	-0.843
UniProt P24788 (peptide sequence: YLPALQGCR, peptide start residue: 414)	-0.33
UniProt O88451 (peptide sequence: LWDQTSSEVK, peptide start residue: 225)	-0.709
UniProt Q8R4K2 (peptide sequence: GCVNNTIVAVK, peptide start residue: 203)	-2.95
UniProt P48962 (peptide sequence: MMMQSGRK, peptide start residue: 238)	0.293
UniProt Q9Z2A0 (peptide sequence: HIIKENKVPYVTR, peptide start residue: 120)	-2.47
UniProt P55264 (peptide sequence: ELFDELVK, peptide start residue: 63)	-2.24
UniProt Q91XF0 (peptide sequence: SSQIGAVVSR, peptide start residue: 164)	1.44
UniProt P62717 (peptide sequence: AHSIQIMK, peptide start residue: 121)	0.267
UniProt Q62445 (peptide sequence: RFECPECSKR, peptide start residue: 704)	-1

Target	log2 fold change
UniProt Q7TMY8 (peptide sequence: HLGYTLCK, peptide start residue: 3630)	0.491
UniProt P22315 (peptide sequence: LFLDRDLMTLPIQNK, peptide start residue: 91)	-1.03
UniProt Q8BTH8 (peptide sequence: GSLPWQGLK, peptide start residue: 245)	-0.593
UniProt O89023 (peptide sequence: VNTEFMK, peptide start residue: 339)	-0.234
UniProt Q99JP0 (peptide sequence: NVNTGELAAIK, peptide start residue: 35)	-1.82
UniProt Q3UYH7 (peptide sequence: SLLEGLLQR, peptide start residue: 423)	-0.733
UniProt P14246 (peptide sequence: HVLGVPLDDR, peptide start residue: 44)	0.702
UniProt Q8BZ09 (peptide sequence: IQGPQPVPGEIK, peptide start residue: 234)	0.534
UniProt P36552 (peptide sequence: NPYAPTMHFNYR, peptide start residue: 240)	-0.601
UniProt Q60737 (peptide sequence: VYTDVNTHRPR, peptide start residue: 11)	0.264
UniProt P11798 (peptide sequence: DLKPENLLLASK, peptide start residue: 136)	-3.02
UniProt Q9EPE9 (peptide sequence: EVTPVSSIPIETHR, peptide start residue: 553)	-0.718
UniProt O70291 (peptide sequence: DLKPENILLDDHGHIR, peptide start residue: 311)	-1.62
UniProt Q80UW5 (peptide sequence: GAFGEVAVVR, peptide start residue: 80)	-1.9
UniProt Q8C078 (peptide sequence: DIKPSNLLVGEDGHIK, peptide start residue: 312)	-3.1
UniProt Q9EQC1 (peptide sequence: DFYYQGLR, peptide start residue: 204)	-0.862
UniProt Q61136 (peptide sequence: LNDADPDDKFHCLR, peptide start residue: 739)	-1.19
UniProt Q9JHU4 (peptide sequence: SNLPDNLK, peptide start residue: 2024)	0.261
UniProt Q9DB30 (peptide sequence: IMEVSAER, peptide start residue: 54)	-3.03
